What all share (experiment): NCI-60 one-dose screen, 48 h (100 = growth as untreated, 0 = no growth, -100 = all killed)
Experiment [1] deals with HCT-15 colon. The note with it: 10 µM unless noted.
In experiment [2] the test system is HT29 colon. To be noted: 10 µM unless noted.
Experiment [3] has as its system SNB-75 CNS. To be noted: 10 µM.
For experiment [4], the system named is SNB-19 CNS. To be noted: 10 µM unless noted.
For experiment [5], the system named is U251 CNS. To be noted: 10 µM unless noted.
In experiment [6] the test system is PC-3 prostate. The note with it: 10 µM unless noted.
In experiment [7] the test system is SK-MEL-5 melanoma. The note with it: 10 µM unless noted.
In experiment [8] the test system is UACC-62 melanoma. The note with it: 10 µM unless noted.
Experiment [9] deals with LOX IMVI melanoma. To be noted: 10 µM unless noted.
The subject of experiment [10] is SK-MEL-28 melanoma. The note with it: 10 µM unless noted.
Experiment [11] concerns SK-MEL-2 melanoma. To be noted: 10 µM unless noted.
Experiment [12] deals with EKVX NSCLC. The note with it: 10 µM unless noted.
In experiment [13] the test system is SN12C renal. The note with it: 10 µM unless noted.
In experiment [14] the test system is UO-31 renal. The note with it: 10 µM unless noted.
Experiment [15] deals with TK-10 renal. To be noted: 10 µM unless noted.
For experiment [16], the system named is ACHN renal. The note with it: 10 µM unless noted.
For experiment [17], the system named is CAKI-1 renal. To be noted: 10 µM unless noted.
Experiment [18] relates to A498 renal. To be noted: 10 µM unless noted.
In experiment [19] the test system is CCRF-CEM leukemia. To be noted: 10 µM unless noted.
The subject of experiment [20] is MOLT-4 leukemia. To be noted: 10 µM unless noted.

Compounds without any hit were thinned out: in the full panel of roughly 83,000, 20% have a hit.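 Treatment: one concentration, 48 hours, 96-well format. Scoring: percent growth, with anything below 10 considered active.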 Values without a mark were called inactive. Active and inactive are the calls of the source.

As for `Cn1ccc(=O)c(S(N)(=O)=O)c1`, the growth is 109% in [1]; 107% in experiment [2]; 79.2% in experiment [3]; 95.5% in experiment [4]; 90.7% in experiment [5]; 101% in [6]. The growth in experiment [7] was 112%; in experiment [8], 95.8%; in [9], 91.9%; in [10] it was 116%; in experiment [11], 99.8%; in experiment [12], 89.3%. Also, the growth in experiment [13] was 101%; in [14] it was 69%; in experiment [15], 113%; in experiment [16], 95.5%; in experiment [17], 67.2%; in [18] it was 107%. The growth in experiment [19] is 99.9%; in experiment [20] it was 94.4%.
Regarding `CC(C)(C)NCCC(O)c1cc2c(Cl)cc(Cl)cc2c2cc(C(F)(F)F)ccc12` (stereo unspecified), the growth in [1] is -70.5% (active); in [2] it was -80.3% (active); in experiment [4], -70.9% (active); in experiment [5] it was -94.2% (active); in experiment [6] it was -92.3% (active); in experiment [7], -63.2% (active). Also, the growth in experiment [8] was -77.3% (active); in [9] it was -70.7% (active); in [10], -91.6% (active); in [11] it was -69.5% (active); in [12], -63.9% (active); in experiment [13], -80.1% (active). Also, the growth in experiment [14] was -88.8% (active); in [15], -85.7% (active); in [16], -75.9% (active); in experiment [17] it was -68.2% (active); in experiment [18] it was 16.5%; in [19], -50.7% (active). Besides, in experiment [20], the growth is -61.9% (active).
On to `CCOC(=O)c1c(NS(=O)(=O)c2ccc(C)cc2)sc2c1CCC1(C2)OCCO1`, for which the growth in experiment [1] is 98.3%; in experiment [2] it was 104%; in [4], 98.7%; in [5], 99.1%; in [6], 87.1%; in [7] it was 95.2%. Also, the growth in experiment [8] is 78.2%; in [9], 98.9%; in experiment [10], 101%; in experiment [11] it was 90.3%; in experiment [12], 94.6%; in experiment [13], 95.1%. The growth in experiment [14] is 82.6%; in experiment [15], 120%; in experiment [16], 95.1%; in [17] it was 85.1%; in experiment [18], 98%; in [19], 96.2%. In addition, the growth in experiment [20] was 85.8%.
As for `Cc1ccc(NS(=O)(=O)c2cc(C)ccc2C)cc1`, the growth is 32.9% in [1]; 10.8% in experiment [2]; 53.1% in [4]; 36.8% in experiment [5]; 57.6% in experiment [6]; 30.3% in [7]. Further, the growth is 40% in [8]; 41% in experiment [9]; 61.5% in experiment [10]; 20.3% in experiment [11]; 55.4% in experiment [12]; 60.8% in experiment [13]. Moreover, the growth in [14] is 65.5%; in experiment [15], 58.5%; in [16] it was 70.7%; in experiment [17] it was 25.3%; in experiment [18] it was 38.7%.
For the compound `Cc1ccc2[nH]c(=O)c3c(c2c1)Oc1ncn2nc(-c4ccco4)nc2c1C3c1ccc(Cl)cc1` (stereo unspecified), the growth in [1] was 91.6%; in [2] it was 101%; in [4], 88.2%; in experiment [5] it was 97.7%; in experiment [6], 93.7%; in [7], 99%. Further, the growth is 101% in experiment [8]; 90.4% in experiment [9]; 103% in experiment [10]; 95.6% in [11]; 90.9% in [12]; 96.2% in [13]. Moreover, the growth was 84.9% in [14]; 107% in experiment [15]; 94.6% in experiment [16]; 91.9% in [17]; 96.8% in experiment [18]; 97.4% in [19].
As for `C/C(=N/NC(=S)Nc1ccccc1)c1nc2ccc(Cl)cc2[nH]1`, the growth was 0.555% (active) in [1]; -88.5% (active) in experiment [2]; -75.5% (active) in experiment [3]; -33.7% (active) in experiment [4]; -44.2% (active) in [5]; -47.7% (active) in experiment [6]. In addition, the growth in experiment [7] is -97.3% (active); in experiment [8], -72.6% (active); in experiment [9] it was -75.8% (active); in experiment [10], -96.6% (active); in [11], -93.6% (active); in experiment [12] it was -23.6% (active). Also, the growth was -37.4% (active) in experiment [13]; -35.5% (active) in experiment [14]; -39.1% (active) in experiment [15]; 7.65% (active) in experiment [16]; 9.36% (active) in experiment [17]; -81.4% (active) in [18]. The growth in [19] was 1.46% (active).
In the case of `COc1ccc(C2NN=C3c4ccccc4CCC32)cc1` (stereo unspecified), the growth was 40% in [1]; 44.5% in [2]; 48.3% in [3]; 76.5% in experiment [4]; 80.4% in experiment [5]; 66.6% in experiment [6]. The growth is 15.2% in [7]; 49.9% in [8]; 72.5% in experiment [9]; 76% in experiment [10]; 78.1% in [11]; 64.3% in [12]. Further, the growth in experiment [13] is 84.4%; in experiment [14] it was 54.1%; in experiment [15] it was 76.4%; in experiment [16] it was 93.4%; in experiment [17], 21.9%; in [18], 58.2%. For the same compound, the growth in [19] is 13.4%; in experiment [20], 16.8%.
For the compound `CCCCN(CCCC)C(=O)CC`, the growth in experiment [1] was 101%; in experiment [2], 110%; in experiment [4], 114%; in experiment [5] it was 120%; in experiment [6], 98.2%; in experiment [7], 103%. For the same compound, the growth in [8] was 106%; in experiment [9] it was 104%; in experiment [10] it was 114%; in experiment [11], 112%; in [12], 105%; in [13], 109%. The growth is 99.5% in experiment [14]; 114% in [15]; 112% in experiment [16]; 109% in experiment [17]; 97.7% in [18]; 96.8% in experiment [19]. Also, in experiment [20], the growth was 97.8%.

(Values after PubChem BioAssay (NCI).)
